High-throughput results deposited in PubChem by National Center for Advancing Translational Sciences (NCATS).
Rows were chosen to be rich in hits. Some 12% of all compounds tested hit in one or more screens of this group.
Cycloheximide cs = affects cycloheximide protein synthesis inhibition readout, counter-screen; max response, %; cell reporter, cycloheximide protein synthesis inhibition counterscreen; 12% of 300,000 active; in the data active = max response mostly above about 13%, no sharp cut-off; inactive = mostly below about 14%; note: read at 38.3 µM for the half of the compounds with a filed dose; 0% is about no effect
Shiga inhibitor = inhibitors of Shiga toxin in Vero cells | Vero cells, Shiga toxin protein synthesis inhibition reporter | inhibition, % at 38.7 µM | 9.2% of 290,000 active; in the data active = inhibition mostly above about 28%, no sharp cut-off; inactive = mostly below about 43%; note: 0% is about no effect
Sm TGR block = blocks Schistosoma mansoni thioredoxin glutathione reductase; purified TGR, DTNB reduction, TNB absorbance 405 nm; Potency, µM (titrated, usually from 114 µM), inactives show top-dose activity change, negative = inhibition, most hits filed as inhibitors; 3% of 360,000 active; active = well fitted inhibition curve with a large enough effect; note: potency is the fitted concentration of half-maximal effect; % is set by controls: 0 for no effect and ±100 for the full control effect; nearly all actives have a fitted effect of over 60% in size
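TGR 20 nM + NADPH 100 uM (dispensed conc.), cpd preinc 15 min RT; start with NADPH (500 uM addition) then DTNB (15 mM addition). Kinetic TNB absorbance, 405 nm filter. Four-parameter Hill fit across titration.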
FMDV antiviral = antivirals against foot and mouth disease virus; FMDV antiviral cell-based qHTS; Potency, µM (series often up to 57.9 µM), without a hit: at the top dose activity change, negative = inhibition, usual class: inhibitors; 1.2% of 410,000 active; AID 1159524; calls by dose curve; tested in HEK293T cells; note: read-out not given here; potency is the fitted concentration of half-maximal effect; % is set by controls: 0 for no effect and ±100 for the full control effect; nearly all actives have a fitted effect of over 45% in size
The depositor's hits bear a star; ? = inconclusive; nt = no result shown; [ ] = remark or other dose.

SMILES	Cycloheximide cs	Shiga inhibitor	Sm TGR block	FMDV antiviral
N/C(=N\OC(=O)c1cc([N+](=O)[O-])ccc1Cl)c1cccnc1	-1.8	21.1	-9.3%	-24.4%
Cc1ccccc1CNC(=O)c1ccc2nc(N3CCOCC3)sc2c1	1.5	14.2	-5.9%	24.3%
CN(C)CCN(C(=O)c1ccc2c(c1)CCCC2)c1nc2c(F)cccc2s1	56.3*	62.0	?	26.9%
CCC(=O)c1ccc(N2CCN(C(=O)c3ccccc3F)CC2)c(F)c1	20.3	-4.7	-2.8%	-10.1%
CC(Cc1ccccc1)NC(N)=O (stereo not given)	2.4	-7.0	1.4%	1.1%
O=c1nccc(N/N=C/c2cccc(O)c2)[nH]1	26.3*	2.3	0.7%	33.0%
O=C(NC(=S)Nc1ccc(-c2ccc(CO)o2)cc1)c1cccs1	46.1*	66.7*	8.91µM*	24.7%
Cn1c(SCc2ccccc2)nnc1-c1ccc(O)cc1	31.2*	65.7*	-5.9%	60.2%
O=C1NN(c2ccc(F)cc2)C(=O)/C1=C\c1cnn(-c2ccccc2)c1	-1.3	-3.4	nt	nt
COc1ccc(NC(=O)Nc2nnc(SCC(=O)Nc3cccc(C)c3C)s2)cc1	nt	nt	1.2%	20.9%
CSCC[C@H](N)C(=O)N[C@@H](CCCN=C(N)N)C(=O)N[C@@H](CC(C)C)C(=O)N[C@@H](Cc1ccccc1)C(=O)N[C@H](C(=O)O)C(C)C	-1.1	-14.7	nt	nt
CCCCS(=O)(=O)N1CN(S(=O)(=O)CCCC)C2NC(=O)NC21 (stereo not given)	45.2*	21.9	35.5µM*	33.4%
O=C(Nc1c(C(=O)Nc2ccc(F)cc2)oc2ccccc12)c1cc2ccccc2o1	nt	nt	6.0%	35.1%
Cc1ccc2sc(N(CCCN(C)C)C(=O)c3ccc(S(=O)(=O)N(C)Cc4ccccc4)cc3)nc2c1C	nt	nt	-2.7%	31.6µM*
Cc1cc(C)c2ccc(N)nc2c1O	-1.1	-6.3	-13.2%	-14.0%
C/C(=N\NC(=O)c1ccc(Br)cc1)c1ccccc1	54.6*	112.9*	-29.4%	38.2%
Cc1ccc(/C(N)=N/OC(=O)Cc2cccc3ccccc23)cc1	-4.4	1.8	10.9%	-3.2%
O=C(CSc1nnc(-c2ccccc2Cl)o1)N1CCCCC1	37.4*	83.2*	0.1%	0.0%
CNC(=S)N/N=C/c1c(Cl)cccc1Cl	-2.3	-4.3	-4.1%	8.2%
COc1ccc(C(=O)Nc2cccc(NC(=O)c3cccs3)c2)cc1	24.7*	20.3*	0.8%	76.7%
CN(C)CCCN(C(=O)COc1ccc(Cl)cc1)c1nc2cc3c(cc2s1)OCO3	-4.3	-23.0	-12.7%	-7.2%
Clc1cccc(Nc2ncnc3c2cnn3-c2ccccc2)c1	40.1*	44.5*	1.1%	3.0%
Cc1ccc(S(=O)(=O)CCC(=O)c2ccc(F)cc2)cc1	-0.2	-8.8	-17.5%	?
O=C(CSc1n[nH]c(-c2cccnc2)n1)Nc1ccccc1[N+](=O)[O-]	-3.0	17.7	1.8%	5.5%
COc1cc(C(=O)Nc2cccc(-c3nc4cc(C)ccc4o3)c2)cc(OC)c1OC	17.1*	81.4*	-10.0%	24.1%
SMILES	Cycloheximide cs	Shiga inhibitor	Sm TGR block	FMDV antiviral
Cc1c(C(=O)Nc2nc(-c3ccc(F)cc3)ns2)oc2ccc(Cl)cc12	nt	nt	3.6%	27.5%
CCCc1cc(C(=O)Nc2c(C)nn(Cc3ccc(Cl)c(Cl)c3)c2C)no1	nt	nt	5.9%	?
CCCNC(=S)N1CCC(C(=O)c2ccc(Cl)cc2)CC1	4.7	nt	89.1µM*	?
Nc1c(N(Cc2ccco2)C(=O)c2ccc(Br)cc2)c(=O)[nH]c(=O)n1Cc1ccccc1	nt	nt	35.5µM*	13.7%
COc1ccc(S(=O)(=O)N(C)CC(=O)Nc2ccc3c(c2)OCCO3)cc1	nt	nt	4.3%	-7.5%
Cc1cccc(C)c1-n1ncc(C(=O)NCCCN2CCC(C)CC2)c1C1CCN(C(=O)OC(C)(C)C)CC1	nt	nt	1.3%	-26.9%
Cc1ccccc1Nc1nc(N)nc(COC(=O)c2cccn2C)n1	35.8*	68.5*	0.0%[11.4 µM]	52.5%
Cc1ccc(C)c(NC(=O)C(Cc2ccccc2)N2Cc3ccccc3C2=O)c1 (stereo not given)	nt	nt	-13.5%	?
O=C(O)CNC(=O)c1ccc(OC(F)F)cc1	-3.4	-3.3	0.0%	nt
CCc1ccccc1Nc1nc2ccccc2c2nncn12	nt	nt	27.5%	-10.1%
Cc1ccc(NC(=O)Cn2nnc(C(=O)Nc3ccc(C)c(C)c3)c2N)cc1	14.7*	3.7	-2.7%	4.9%
O=C(Cn1c(-c2cccs2)cc2ccccc21)NCCCN1CCN(c2cccc(Cl)c2)CC1	nt	nt	?	-25.0%
CCOc1ccc(NC(=O)N(Cc2cn(CC)c3ccccc23)C2CCCCCC2)cc1	33.3*	72.0*	0.8%	37.9%
CN=c1scc(-c2ccccc2Br)n1/N=C/c1ccc[nH]1	29.3*	86.2*	-25.3%	nt
COc1ccc(NC(=O)C(NS(=O)(=O)c2ccc3c(c2)CCCC(=O)N3)C(C)C)c(OC)c1 (stereo not given)	nt	nt	-10.4%	5.0%
COc1ccccc1S(=O)Cc1ccc(C(=O)NCc2ccccc2Cl)o1 (stereo not given)	-2.8	-6.0	15.8µM*	-18.6%
